Reference: PubChem BioAssay (NCATS)
Inconclusive results are not listed. Calls of active or inactive are those of the source. The call rests on the fitted dose curve; in most records, active means well fitted cell-killing curve with a large enough effect; inconclusive means small, poorly fitted or top-dose-only effect, or effect the other way; inactive means flat fitted curve, though single readings scatter.

How the values were obtained:
Assay in all cases: Primary qHTS to identify gynecologic anti-cancer compounds using libraries of approved drugs and bioactive compounds (AID 1345084); further: nearly all actives have a fitted effect of over 55% in size
C33A = conditions: Gynecologic cancer cell panel viability, ATPlite luminescence, 48 h; series mostly up to 57.5 µM
Outline: (§1)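 In this quantitative HTS, cell killing is estimated from loss of ATP-dependent luciferase light. Cells see five compound concentrations over a 48 h exposure.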

CASKI = conditions: Gynecologic cancer cell panel viability, ATPlite luminescence, 48 h; series mostly up to 57.5 µM
Outline: as §1

Es-2 = conditions: Gynecologic cancer cell panel viability, ATPlite luminescence, 48 h; series mostly up to 57.5 µM
Outline: as §1

HeLa = conditions: Gynecologic cancer cell panel viability, ATPlite luminescence, 48 h; series mostly up to 57.5 µM
Outline: as §1

Hek293T = conditions: Gynecologic cancer cell panel viability, ATPlite luminescence, 48 h, control line for the selectivity index; series mostly up to 57.5 µM
Outline: as §1

JEG-3 = conditions: Gynecologic cancer cell panel viability, ATPlite luminescence, 48 h; series mostly up to 57.5 µM
Outline: as §1

Measured: Potency

O=C(NS(=O)(=O)c1ccc(Br)s1)c1ccc(Cl)cc1Cl
inactive: C33A | CASKI | Es-2 | HeLa | Hek293T | JEG-3

COc1cc(N2CCOCC2)ccc1NC(=O)c1csc(-c2cccnc2)n1
inactive: C33A | CASKI | Es-2 | HeLa | Hek293T | JEG-3

O=C(Nc1cccnc1)c1cc(-c2ccnc(F)c2)ccc1OCc1ccccc1
inactive: C33A | CASKI | Es-2 | HeLa | Hek293T | JEG-3

CC(C)=C[C@@H]1[C@H](CO[C@@H]2O[C@H](CO)[C@@H](O)[C@H](O)[C@H]2O)C1(C)C
inactive: C33A | CASKI | Es-2 | HeLa | Hek293T | JEG-3

COc1ccc(NC(=O)c2ccc(-c3ccc(-c4nnc(C)o4)cc3C)cc2)cc1N1CCN(C)CC1
inactive: C33A | CASKI | Es-2 | HeLa | Hek293T | JEG-3

CC1CCC(=O)CC(SCC(O)C(=O)O)CCC(=O)O1 (configuration not stated)
inactive: C33A | CASKI | Es-2 | HeLa | Hek293T | JEG-3

Cc1ccc(-c2ncccn2)c(C(=O)N2C[C@H](COc3ccc(F)cn3)CC[C@H]2C)c1
inactive: C33A | CASKI | Es-2 | HeLa | Hek293T | JEG-3

COC(=O)C[C@H]1[C@]2(C)C3=C(C)[C@H](c4ccoc4)C[C@H]3O[C@@H]2[C@H](O)C2[C@](C)(C(=O)OC)C=CC(=O)[C@@]21C (some centres not stated)
inactive: C33A | CASKI | Es-2 | HeLa | Hek293T | JEG-3

CC(=O)OC1C(=O)C2C3OCC4=C3[C@@](C)(CC[C@@H]4O)CC[C@]2(C)[C@H]1C(C)C (some centres not stated)
inactive: C33A | CASKI | Es-2 | HeLa | Hek293T | JEG-3

N#Cc1cc(-c2ccnc(Nc3ccc(N4CCOCC4)cc3)n2)ccc1OC1CCOCC1
inactive: C33A | CASKI | Es-2 | HeLa | Hek293T | JEG-3

CC(C)[C@@H](c1ccc(C(F)(F)F)cc1CN(Cc1cc(C(F)(F)F)cc(C(F)(F)F)c1)c1nnn(C)n1)N1CCC(C(=O)O)CC1
inactive: C33A | CASKI | Es-2 | HeLa | Hek293T | JEG-3

Cc1nc(Nc2ccc(F)cc2)nc(N2CCc3ccccc3C2C)c1C (configuration not stated)
inactive: C33A | CASKI | Es-2 | HeLa | Hek293T | JEG-3

C=C(C)[C@@H]1CC[C@]2(C(=O)O)CC[C@]3(C(=O)O)[C@H](CCC4[C@@]5(C)CCC(=O)C(C)(C)C5CC[C@]43C)C12 (some centres not stated)
inactive: C33A | CASKI | Es-2 | HeLa | Hek293T | JEG-3

C=C1/C(=C/C=C2\CCC[C@]3(C)[C@@H]([C@H](C)/C=C/[C@@H](C)C(C)C)CC[C@@H]23)C[C@@H](O)C[C@@H]1O
inactive: C33A | CASKI | Es-2 | HeLa | Hek293T | JEG-3

C=C1C(=O)O[C@@H]2C=C(COC(C)=O)CC/C=C(\CO)CC[C@@H]12
inactive: C33A | CASKI | Es-2 | HeLa | Hek293T | JEG-3

COc1ccc([C@H](Cc2ccncc2)c2ccccc2)cc1OC1CCCC1
inactive: C33A | CASKI | Es-2 | HeLa | Hek293T | JEG-3

CC(=O)OC1CC2(C)C(CCC(C)C23Cc2c(O)cc(CO)c(C=O)c2O3)C(C)(C)C1O (configuration not stated)
inactive: C33A | CASKI | Es-2 | HeLa | Hek293T | JEG-3

COc1ccc(OC)c(-c2ccc(NC(=O)c3ccncc3F)cc2)c1
inactive: C33A | CASKI | Es-2 | HeLa | Hek293T | JEG-3

COc1c(C(C)C)c(O)c(O)c2c1C(OC)[C@H]1OC(=O)[C@@]23CCCC(C)(C)[C@H]13 (some centres not stated)
inactive: C33A | CASKI | Es-2 | HeLa | Hek293T | JEG-3

O=C(Nc1ccc(-c2ccnc(Nc3ccc(N4CCOCC4)cc3)n2)cc1)C1CCCN1 (configuration not stated)
inactive: C33A | CASKI | Es-2 | HeLa | Hek293T | JEG-3

COc1cccc(N2CCN(C3=Nc4c(F)cccc4[C@H](CC(=O)O)N3c3cc(C(F)(F)F)ccc3OC)CC2)c1
inactive: C33A | CASKI | Es-2 | HeLa | Hek293T | JEG-3

CC(NC(=O)Cc1cc(F)cc(F)c1)C(=O)NC1C(=O)N(C)c2ccccc2-c2ccccc21 (configuration not stated)
inactive: C33A | CASKI | Es-2 | HeLa | Hek293T | JEG-3
